Screen size: about 10,000 compounds; about 320 (3.2%) were called active. No stated cut-off is given here; in the data, active means CPE inhibition mostly above about 9.1% (no sharp cut-off); inactive means mostly below about 7.2%. The entries come from a sample that favours actives as a whole.

The text below walks through data of PubChem BioAssay AID540333 (Southern Research Specialized Biocontainment Screening …, 2011).

The test is described as follows: Dengue virus cytopathic effect inhibitors, cell-based, CPE readout, HTS (AID 540333). The conditions noted are these: Dengue virus CPE inhibition in host cells, at 20 µM; stronger effect = higher value.
For the molecule `COC(=O)c1c(NC(=O)CN2CCC3(O)CCCCC3C2c2ccccc2OC)sc(C)c1C` (stereo not drawn), the CPE inhibition was 2.39% (inactive).

Regarding `COC(=O)CNC(c1ccccc1)c1cc(C)ccc1NC(=O)c1cccc(Cl)c1` (stereo not drawn), the CPE inhibition was 3.54% (inactive).

Regarding `COc1cccc(CN(C(=O)Cc2c[nH]c3ccccc23)C(C(=O)NC2CCCCC2)c2ccc(C)o2)c1` (stereo not drawn), the CPE inhibition was 3.12% (inactive).

Take `COC(=O)c1ccc(CNC(=O)COC(=O)C2CCC(C(C)(C)C)CC2)cc1` (stereo not drawn): the CPE inhibition was 0.91% (inactive).

`O=C(Oc1cccc(/C=N/Nc2nc(Nc3ccccc3)nc(N3CCOCC3)n2)c1)c1ccco1`: the CPE inhibition result was “inactive”.

As for `CC(C)/C=N/NC(=O)c1cccc(N2CCCC2=O)c1`, the CPE inhibition is 0.335% (inactive).

Regarding `COc1ccc(NC(=O)CN2CCC(Cc3ccccc3)CC2)cc1S(=O)(=O)N1CCOCC1`, the CPE inhibition is 0.605% (inactive).

Take `CCN(CC)c1ccc(/C=N/NC(=S)NCc2ccccc2)c(O)c1`: the CPE inhibition entry was “inactive”.

Consider `CCCc1cc(=O)[nH]c(SCC(=O)N2CCN(S(=O)(=O)c3ccc4ccccc4c3)CC2)n1`, for which the CPE inhibition entry was “inactive”.

`O=C(Nc1cccc(Cl)c1)Nc1cc(S(=O)(=O)N2CCOCC2)ccc1N1CCCC1`: the CPE inhibition is 8.49% (inactive).

Turning to `COc1ccc(NC(=O)c2ccc3c(c2)S(=O)(=O)c2ccccc2C3=O)cc1`, the CPE inhibition is 1.25% (inactive).

As to `COc1ccc(NC(=S)Nc2ccc(OCc3ccccc3)cc2)c(OC)c1`, the CPE inhibition was 5.78% (inactive).

Regarding `Fc1cccc2sc(Nc3nc4cc5c(cc4s3)OCO5)nc12`, the CPE inhibition is 13.5% (active).

Turning to `Cc1cccc(C)c1-n1c(C)cc(/C=N\NC(=O)CC(=O)NC2CCCCC2)c1C`, the CPE inhibition is 0.17% (inactive).

With `O=S(=O)(NC1CCCCC1Oc1ccccc1)c1ccccc1` (stereo not drawn), the CPE inhibition is 3.28% (inactive).

Regarding `CN(CC(=O)Nc1ccc(C#N)cc1)CC(=O)Nc1ccc(N2CCOCC2)cc1`, the CPE inhibition was 0.525% (inactive).

Take `Cc1cc(C(=O)NCC(=O)OCC(=O)N(C2CCCCC2)C2CCCCC2)ccc1[N+](=O)[O-]`: the CPE inhibition result is “inactive”.

For the molecule `CCN(C(=O)COC(=O)/C=C/c1ccc(O)c(OC)c1)C1CCS(=O)(=O)C1` (stereo not drawn), the CPE inhibition was 0.935% (inactive).

On to `CCOc1ccc(/C=C/C(=O)Nc2ccccc2C(F)(F)F)cc1`, for which the CPE inhibition entry is “inactive”.

For `O=C(CSc1nc2ccccc2[nH]1)Nc1ccc2c(c1)CCC2`, the CPE inhibition is 2.09% (inactive).

On to `CC(C)[C@H](NS(=O)(=O)c1ccccc1)C(=O)OCC(=O)Nc1ccccc1Sc1ccccc1`, for which the CPE inhibition was 24.5% (active).

For `Cc1ccc(C)c(NC(=S)N(C)CCc2ccccn2)c1`, the CPE inhibition entry was “inactive”.

Regarding `Cc1ccc(/C=C/C(=O)OCC(=O)Nc2ccccc2Sc2ccccc2)cc1`, the CPE inhibition result is “inactive”.

On to `CCOC(=O)c1sc(NC(=S)NC(=O)c2ccccc2)c(C(=O)OCC)c1C`, for which the CPE inhibition is 3.5% (inactive).

As for `COc1ccc(C(C(=O)Nc2ccc3c(c2)OCO3)N(C)C(=O)Cc2c[nH]c3ccccc23)cc1` (stereo not drawn), the CPE inhibition was 25.8% (active).

Consider `CCn1cc([N+](=O)[O-])c(C(=O)Nc2ccn(C34CC5CC(CC(C5)C3)C4)n2)n1`, for which the CPE inhibition was 0.05% (inactive).

For `Cc1ccc(C2(CCN)CCOC(C(C)C)C2)cc1` (stereo not drawn), the CPE inhibition is 7.74% (active).

Take `CCOc1cccc(OCCOCCN(C)C)c1`: the CPE inhibition result was “inactive”.

Turning to `Cc1ccc(S(=O)(=O)N/N=C2/CCCCC2C2CCCCC2)cc1[N+](=O)[O-]` (stereo not drawn), the CPE inhibition was 0.01% (inactive).

With `Cn1cc([N+](=O)[O-])c(C(=O)N/N=C/c2ccc([N+](=O)[O-])cc2)n1`, the CPE inhibition is 0.11% (inactive).

As for `COC(=O)c1ccc(CSc2nnc(NC(=O)C3CC(=O)N(Cc4ccc(C)cc4)C3)s2)cc1` (stereo not drawn), the CPE inhibition was 0.19% (inactive).

Regarding `C/C(=N\NC(=O)CNc1cccc(C(F)(F)F)c1)c1ccc(Br)cc1`, the CPE inhibition was 3.77% (inactive).

With `CC(Sc1nnc(NCc2ccccc2)s1)C(=O)Nc1ccc2c(c1)C(=O)c1ccccc1C2=O` (stereo not drawn), the CPE inhibition was 4.04% (inactive).

As to `CCCCNC(=O)c1onc(CSc2cccc(OC)c2)c1C(=O)O`, the CPE inhibition entry was “inactive”.

With `O=C(Nc1nc(-c2ccc(Cl)cc2)cs1)NC1CCCCC1`, the CPE inhibition was 20.3% (active).

In the case of `O=C1c2cccc(OCC(=O)N3CCCc4ccccc43)c2CCN1Cc1ccccc1`, the CPE inhibition result is “inactive”.

With `Cc1ccc(-c2nnc3ccc(SCC(=O)N4CCCc5ccccc54)nn23)cc1`, the CPE inhibition result is “inactive”.

As for `COc1ccc(NC(=S)N(CCN(C)C)C(C)c2ccco2)cc1` (stereo not drawn), the CPE inhibition was 1.96% (inactive).

In the case of `O=C(COC(=O)c1ccccc1C(=O)c1ccc(Cl)cc1)NCCc1ccccc1`, the CPE inhibition is 5.59% (inactive).

As to `C=C(C)C1CC=C(C)/C(=N/NC(=O)c2cccc([N+](=O)[O-])c2)C1` (stereo not drawn), the CPE inhibition result was “inactive”.

Turning to `Cc1ccccc1NC(=S)NCC(c1cccnc1)N1CCOCC1` (stereo not drawn), the CPE inhibition result was “inactive”.

As to `CCCCn1c(O)c(N=NC(=O)c2ccco2)c2ccccc21`, the CPE inhibition result was “inactive”.

For `CCOc1ccc(C(=O)Nc2cc(-c3nc4ccccc4[nH]3)ccc2Cl)cc1[N+](=O)[O-]`, the CPE inhibition result was “inactive”.

Turning to `O=C(OC(c1ccccc1)c1nccc2ccccc12)c1cc([N+](=O)[O-])cc([N+](=O)[O-])c1` (stereo not drawn), the CPE inhibition is 0.39% (inactive).

`O=C(Nc1ccc(Cl)c(C(F)(F)F)c1)C(=O)N1CCCCC1`: the CPE inhibition is 1.26% (inactive).

For the molecule `CCn1cc([N+](=O)[O-])c(C(=O)N2N=C(c3ccc(O)c(OC)c3)CC2c2ccccc2O)n1` (stereo not drawn), the CPE inhibition was 2.17% (inactive).

With `N#Cc1cc(NCC2CCCO2)c([N+](=O)[O-])cc1C#N` (stereo not drawn), the CPE inhibition is 0.075% (inactive).

In the case of `CCCCCCCNC(=O)C1(CC2CC(c3ccc(Cl)cc3)=NO2)CCN(C(=O)C2(C)CC2)CC1` (stereo not drawn), the CPE inhibition was 1.24% (inactive).

Take `O=C1[C@H]2[C@@H](c3ccc(F)cc3)N3C(=O)N(c4ccc(Br)cc4)C(=O)[C@@]3(Cc3ccc(Cl)cc3)[C@H]2C(=O)N1C1CCCCC1`: the CPE inhibition is 46% (active).

As for `CC1(c2nnc(Cc3ccccc3)o2)CC(c2ccccc2F)=NO1` (stereo not drawn), the CPE inhibition result is “inactive”.

Take `CCn1c(C)cs/c1=N\C(=S)Nc1ccccc1C`: the CPE inhibition was 0.08% (inactive).

For the molecule `COC(=O)c1c(NC(=O)C2C3C=CC(CC3)C2C(=O)O)sc(C)c1C` (stereo not drawn), the CPE inhibition entry was “inactive”.

`C[C@@]12C(=O)Nc3ccc(Br)cc3C(=O)N1[C@H]1c3cc(Cl)ccc3OC[C@@H]1[C@@H]2c1ccccc1`: the CPE inhibition was 18.8% (active).

As for `CC(=O)NC(Cc1ccccc1)C(=O)OCC(=O)c1ccc(Br)cc1` (stereo not drawn), the CPE inhibition result is “inactive”.

`Cc1ccccc1OCC(=O)N1N=C(c2cccnc2)CC1(O)C(F)(F)F` (stereo not drawn): the CPE inhibition entry is “inactive”.

Turning to `CCn1c(SCC(=O)N/N=C/c2ccc(C)o2)nnc1-c1ccc(C(C)(C)C)cc1`, the CPE inhibition was 0.345% (inactive).

In the case of `Cc1ccc(-n2c(SCC(=O)Nc3cccc(S(N)(=O)=O)c3)nc3ccccc32)cc1`, the CPE inhibition was 10.4% (inactive).

As for `CCN(CC)S(=O)(=O)c1cccc(NC(=O)CCSc2ccc(Cl)cc2)c1`, the CPE inhibition is 11% (active).

In the case of `Cc1ccc(C(=O)OC(C(=O)Nc2ccc(Cl)cc2C(F)(F)F)c2ccccc2)cc1` (stereo not drawn), the CPE inhibition is 7.33% (inactive).

Consider `CCOC(=O)[C@@H]1[C@H]2COc3ccccc3[C@H]2N2C(=O)N(c3cccc(Cl)c3)C(=O)[C@]12C`, for which the CPE inhibition was 0.045% (inactive).

Turning to `CC(Nc1cc(N2CCNCC2)ccc1[N+](=O)[O-])c1ccccc1` (stereo not drawn), the CPE inhibition is 0.87% (inactive).

For `CCCCCCCNC(=O)C1(CC2CC(c3ccccc3)=NO2)CCN(C(=O)OC(C)(C)C)CC1` (stereo not drawn), the CPE inhibition is 14.1% (active).

For the molecule `Cc1ccc(C(c2nnnn2C2CCCC2)N2CCc3ccccc32)cc1` (stereo not drawn), the CPE inhibition was 18.1% (active).

Consider `COc1ccc2c(c1)OC[C@H]1[C@H]2N2C(=O)CN(Cc3ccc(F)cc3)C(=O)[C@@]2(C)[C@H]1c1ccccc1`, for which the CPE inhibition is 12.2% (active).

In the case of `CCN(Cc1ccccc1)c1ccc(/C=N/N=C(N)N)cc1`, the CPE inhibition result is “inactive”.

Turning to `O=C(NC(=S)Nc1nc2c(s1)CCCC2)c1ccc(C(=O)c2ccccc2)cc1`, the CPE inhibition was 11.3% (active).

Take `Cc1cc(C)n(C(=O)c2ccc([N+](=O)[O-])cc2[N+](=O)[O-])n1`: the CPE inhibition is 0.325% (inactive).

Consider `CCc1ccc(OCC(=O)NC(NC(=S)Nc2ccccc2OC)C(Cl)(Cl)Cl)cc1` (stereo not drawn), for which the CPE inhibition was 12.2% (active).

Regarding `O=C(C[n+]1cc(-c2ccccc2)n2c1CCC2)Nc1nc(-c2ccc(F)cc2)cs1`, the CPE inhibition is 17% (active).

Consider `O=C(Cn1c(COc2ccc(Cl)cc2)nc2ccccc21)NCC(F)(F)F`, for which the CPE inhibition entry is “inactive”.

Turning to `O=C(CNC1=NCCC1)c1ccc(Cl)cc1`, the CPE inhibition is 0.59% (inactive).

As for `O=C(NCC1CCCO1)C(c1cccs1)N(Cc1ccccc1Cl)C(=O)c1ccc(-c2ccccc2)[nH]1` (stereo not drawn), the CPE inhibition is 16.9% (active).

Consider `O=S(=O)(Nc1ccc2ccccc2c1)c1ccccc1`, for which the CPE inhibition result is “inactive”.

Take `COc1ccc(NC(=O)CN2C(=O)C(c3ccccc3)=NC23CCCCCC3)cc1`: the CPE inhibition is 5.39% (inactive).

Turning to `COc1cc2cc(CN(Cc3cccs3)C(=S)Nc3ccccc3)c(=O)[nH]c2cc1OC`, the CPE inhibition is 6.21% (inactive).

In the case of `Cc1cc(C)nc(Sc2ccc([N+](=O)[O-])cc2[N+](=O)[O-])n1`, the CPE inhibition was 14.6% (active).

With `O=C(COC(=O)c1ccccc1Cl)NC(=O)NCc1ccccc1`, the CPE inhibition result is “inactive”.

Take `CCn1c(SCC(=O)N2c3ccccc3CCc3ccccc32)nnc1-c1ccc(OC)cc1`: the CPE inhibition was 1.05% (inactive).

`CC12CCC(C/C1=N\N=C1\NC(=O)/C(=C\c3ccc(Cl)cc3)S1)C2(C)C` (stereo not drawn): the CPE inhibition was 12.2% (active).

Turning to `Cc1ccc(C(=O)CCC(=O)Nc2ccc(Cl)c(S(=O)(=O)Nc3cccc(Cl)c3)c2)cc1`, the CPE inhibition is 4.45% (inactive).

`Cc1ccc(-n2nnnc2SC(C(=O)c2c[nH]c3ccccc23)c2ccccc2)cc1` (stereo not drawn): the CPE inhibition entry is “inactive”.

`O=C(COC(=O)CC(c1ccccc1)c1ccccc1)Nc1cccc(F)c1`: the CPE inhibition result is “inactive”.

With `CC(O)c1nc2ccccc2n1Cc1ccc([N+](=O)[O-])cc1` (stereo not drawn), the CPE inhibition result is “inactive”.

With `CC(C)(C)[C@@H]1CCC(=O)N(CC[C@H](Sc2ccccc2)c2ccccc2)CC1`, the CPE inhibition is 1.54% (inactive).

On to `S=C(N/N=C/c1ccc(Cl)cc1)N1CCOCC1`, for which the CPE inhibition result was “inactive”.

On to `Cc1ccc(/C=C/C(=O)NCCCN2CCN(CCCNC(=O)/C=C/c3ccc(C)o3)CC2)o1`, for which the CPE inhibition is 0.03% (inactive).

As for `Cc1cc(/C=N\NC(=O)CC(=O)NC2CCCCC2)c(C)n1-c1cccc(Cl)c1Cl`, the CPE inhibition is 22.7% (active).

Consider `CCOC(=O)N1CCN(C(=O)c2ccc(-n3c(C)ccc3C)cc2)CC1`, for which the CPE inhibition was 0.68% (inactive).
